Reference: the supplement of paper PMC8866396
± gives the standard deviation of the averaged measurements.

tested on: IL-6-GFP PC-9; experiment: cell viability (CCK-8 OD) relative to DMSO control (fraction of control); higher = more viable cells; conditions: compound concentration: 10 uM; treatment time: 48 h
Outline: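 Compounds from a purchased library of 510 were each tested at a final 10 μM for 48 h on PC-9 and PC-9GR lung cancer cells plated at 3000 cells/well in 96-well plates. These cells overexpressed IL-6-GFP from a lentiviral construct. Viability came from CCK-8 absorbance, given as the optical density of each well over that of the vehicle control well, across independent replicates numbering two.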

Which cell viability does the source give for `COC1CC2CCC(C)C(O)(O2)C(=O)C(=O)N2CCCCC2C(=O)OC(C(C)CC2CCC(OCCO)C(OC)C2)CC(=O)C(C)/C=C(\C)C(O)C(OC)C(=O)C(C)CC(C)/C=C/C=C/C=C/1C` (centres undefined) [Everolimus (RAD001)] here?
Its cell viability is 0.66 ± 0.29.

With `CC(=O)OCC1OC(n2ccc(=O)[nH]c2=O)C(OC(C)=O)C1OC(C)=O` (centres undefined) [uridine triacetate] as the compound, how does the cell viability read?
The cell viability was 1.175 ± 0.0034.

Which cell viability does the source give for `CCC1(O)CC2CN(CCc3c([nH]c4ccccc34)C(C(=O)OC)(c3cc4c(cc3OC)N(C)C3C(O)(C(=O)OC)C(OC(C)=O)C5(CC)C=CCN6CCC43C65)C2)C1.O=S(=O)(O)O` (centres undefined) [Vinblastine sulfate] here?
The cell viability was 0.655 ± 0.084.

With `Cl.Cl.O=C(O)COCCN1CCN(C(c2ccccc2)c2ccc(Cl)cc2)CC1` (centres undefined) [Cetirizine DiHCl] as the compound, how does the cell viability read?
The cell viability was 1.02 ± 0.033.
